“And” between values parts separate entries of the source, which are not always exact repeats. Equal values may be shown once. Where a name gives a salt, the structure may show the parent alone.
Legend:
Assay in all cases: cell viability relative to vehicle control; higher = less cytotoxic
Conditions in all cases: 10 µM
K562 = test system: K562
Procedure, shortened: (§1)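 Screening covered the Selleck bioactive, kinase and epigenetic probe libraries, less identity-inconsistent compounds, on CRISPR-edited mutant clones and isogenic wild-type clones of four leukaemia lines. Cells, at 2000 per well in 50 µL medium, received a single 10 µM acoustically dispensed dose. After 48 h the supernatant was removed and CellTiter-Glo luminescence was read. Viability was analysed in Genedata Screener as percent of the on-plate vehicle control.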

MARIMO = test system: MARIMO
Procedure, shortened: as §1

MOLM14 = test system: MOLM14
Procedure, shortened: as §1

OCI-AML2 = test system: OCI-AML2
Procedure, shortened: as §1

| Compound | cell viability (K562; SRSF2 genotype: SRSF2 P95H/wt) | cell viability (K562; SRSF2 genotype: SRSF2 wt/wt) | cell viability (MARIMO; SRSF2 genotype: SRSF2 P95H/wt) | cell viability (MARIMO; SRSF2 genotype: SRSF2 wt/wt) | cell viability (MOLM14; SRSF2 genotype: SRSF2 P95H/wt) | cell viability (MOLM14; SRSF2 genotype: SRSF2 wt/wt) | cell viability (OCI-AML2; SRSF2 genotype: P95H/wt) | cell viability (OCI-AML2; SRSF2 genotype: wt/wt) |
| --- | --- | --- | --- | --- | --- | --- | --- | --- |
| Cc1ncc(-c2ccnc(Nc3ccc(S(C)(=O)=O)cc3)n2)n1C(C)C | 45.1% and 45.5% | 32.4% | 10.9% | 5.22% | 1.23% | 0.38% | 0.94% | 15.2% |
| CNc1cc(-c2cccc(Cl)c2Cl)nc(N)n1 | 15.8% and 28.9% | 29.6% | 12.2% | 9.54% | 9.14% | 2.78% | 6% | 11.5% |
| CC1=CC(=O)[C@@H]2C[C@H]1C2(C)C [(-)-Verbenone] | 105% and 102% | 96.3% | 92.5% | 98.8% | 90.8% | 95.7% | 87.2% | 96.3% |
| COc1ccc(-c2nc(-c3cc(C(F)(F)F)cc(C(F)(F)F)c3)n(Cc3ccc(C(N)=O)cc3)c2-c2ccc(OC)cc2)cc1 [Apoptozole] | 80.8% and 87.7% | 80.8% | 89.9% | 88.9% | 88.5% | 90.3% | 69.4% | 84.9% |
| O=C([O-])c1ccccc1O.[Na+] [Sodium salicylate] | 93.7% and 88.7% | 85.5% | 94.4% | 97% | 97% | 94.1% | 91.2% | 98% |
| CO[C@@H](C)Cn1c(=O)n(C)c2cnc3ccc(-c4cncc(C(C)(C)O)c4)cc3c21 | 34.4% and 40.7% | 35% | 38.5% | 35.8% | 18.6% | 19.2% | 5.3% | 13.6% |
| O=C(CCCN1CCC(O)(c2ccc(Cl)cc2)CC1)c1ccc(F)cc1 [Haloperidol (Haldol)] | 87.7% and 94.9% | 94.5% | 73.9% | 85.3% | 84.8% | 91% | 84.2% | 91% |
| CC(C)NCC(O)COc1ccc(CCOCC2CC2)cc1 (configuration not stated) [Betaxolol hydrochloride (Betoptic)] | 97.5% and 96.6% | 94.3% | 103% | 107% | 99.5% | 99.7% | 91.2% | 99.6% |
| O=c1cc(-c2ccc(O)cc2)oc2cc(O)cc(O)c12 [Apigenin] | 102% and 96.4% | 96% | 85.9% | 99.8% | 55.4% | 57.5% | 67.9% | 63.6% |
| COC(=O)[C@H](CC(C)C)NC(=O)c1ccc(NC[C@@H](N)CS)cc1-c1cccc2ccccc12 [GGTI 298 TFA salt] | 7.41% and 14.8% | 31.9% | 55% | 51.1% | 41% | 50.6% | 40.6% | 37.7% |
| O=c1cc(-c2ccc(O)c(O)c2)oc2cc(O)c([C@@H]3O[C@H](CO)[C@@H](O)[C@H](O)[C@H]3O)c(O)c12 [Homoorientin] | 90.2% and 85% | 84.1% | 83.8% | 90% | 83.2% | 90% | 86.7% | 88.7% |
| O=c1[nH]cc(F)c(=O)[nH]1 [Adrucil (Fluorouracil)] | 92.3% and 90% | 74.5% | 68.5% | 67.4% | 37.5% | 26.1% | 49.1% | 55.1% |
| Cn1nccc1Nc1nccc(-c2cc3c(s2)C(C)(C)N(CCN2CCOCC2)C3=O)n1 | 77.8% and 81.6% | 76.5% | 39.5% | 40.1% | 42.6% | 37% | 38.6% | 43.2% |
| CC1CCCCCCCCCCCCC(=O)C1 (configuration not stated) [Muscone] | 91.4% and 89.5% | 87.4% | 87.1% | 97.1% | 90.6% | 89.2% | 82% | 90.7% |
| Cc1nccn1CC1CCc2c(c3ccccc3n2C)C1=O (configuration not stated) [Ondansetron hydrochloride (Zofran)] | 96.1% and 89.4% | 93.8% | 88.4% | 95.6% | 102% | 98.9% | 95.5% | 101% |
| C[C@@H]1CC(=O)Nc2cccc(-c3ccc4c(c3)c(-c3cnn(C)c3)nn4C)c2N1 | 80.2% and 77.7% | 81.6% | 55.1% | 49.1% | 32.5% | 35.8% | 32.6% | 47.2% |
| O=C(O)CC(O)C(=O)O (configuration not stated) [Malic acid] | 82.4% and 82.1% | 83.7% | 99.6% | 88.9% | 77.2% | 101% | 102% | 104% |
| COc1ncnc(NS(=O)(=O)c2ccc(N)cc2)c1OC [Sulfadoxine (Sulphadoxine)] | 103% and 107% | 98.1% | 104% | 105% | 95.4% | 100% | 98.5% | 96.3% |
| CCn1cc(C(=O)O)c(=O)c2cc(F)c(N3CCNCC3)nc21 [Enoxacin (Penetrex)] | 111% and 106% | 108% | 109% | 111% | 105% | 110% | 112% | 105% |
| C[C@@H](O)[C@H]1C(=O)N2C(C(=O)O)=C(S[C@@H]3CN[C@H](C(=O)Nc4cccc(C(=O)O)c4)C3)[C@H](C)[C@H]12 [Ertapenem sodium] | 108% and 107% | 105% | 103% | 109% | 99.6% | 107% | 97.1% | 99.8% |
| CO[C@H]1/C=C/O[C@@]2(C)Oc3c(C)c(O)c4c(O)c(c(/C=N/N5CCN(C)CC5)c(O)c4c3C2=O)NC(=O)/C(C)=C\C=C\[C@H](C)[C@H](O)[C@@H](C)[C@@H](O)[C@@H](C)[C@H](OC(C)=O)[C@@H]1C [Rifampin] | 106% and 97.3% | 93.9% | 99.9% | 116% | 83.1% | 95.7% | 96.4% | 105% |
| Cn1c(=O)cc(N2CCC[C@@H](N)C2)n(Cc2cc(F)ccc2C#N)c1=O [Trelagliptin] | 100% and 93.3% | 92.1% | 96.8% | 101% | 98.3% | 99.2% | 100% | 102% |

| Compound | cell viability (K562; SRSF2 genotype: SRSF2 P95H/wt) | cell viability (K562; SRSF2 genotype: SRSF2 wt/wt) | cell viability (MARIMO; SRSF2 genotype: SRSF2 P95H/wt) | cell viability (MARIMO; SRSF2 genotype: SRSF2 wt/wt) | cell viability (MOLM14; SRSF2 genotype: SRSF2 P95H/wt) | cell viability (MOLM14; SRSF2 genotype: SRSF2 wt/wt) | cell viability (OCI-AML2; SRSF2 genotype: P95H/wt) | cell viability (OCI-AML2; SRSF2 genotype: wt/wt) |
| --- | --- | --- | --- | --- | --- | --- | --- | --- |
| O=C(NCCCNc1nc(Nc2cccc(NC(=O)N3CCCC3)c2)ncc1I)c1cccs1 | 62.4% and 86.2% | 74.4% | 56.6% | 56.7% | 11.1% | 6.15% | 12.4% | 20.6% |
| CCCc1ccc(OCC(=O)N(Cc2nc(-c3cccnc3)no2)C(C)C)cc1 | 87.5% and 91.9% | 91.3% | 81.5% | 90.4% | 85.6% | 96% | 77.4% | 83.9% |
| CC(C)(O)CNc1nc(Nc2ccnc(C(F)(F)F)c2)nc(-c2cccc(C(F)(F)F)n2)n1 [AG-221 (Enasidenib)] | 102% and 103% | 103% | 93.1% | 99.8% | 97.8% | 110% | 84.6% | 89.4% |
| CS(=O)(=O)c1ccc(-c2cnc(NCc3ccco3)n3cnnc23)cc1 | 99.9% and 93.9% | 97.2% | 103% | 99.5% | 100% | 98.5% | 101% | 110% |
| CC12CCC(CC1=O)C2(C)C (stereo not drawn) [(+)-Camphor] | 94.2% and 102% | 101% | 96.2% | 99.9% | 99.3% | 99.8% | 103% | 92.2% |
| O=C1Cc2cc(CCN3CCN(c4nsc5ccccc45)CC3)c(Cl)cc2N1 [Ziprasidone hydrochloride] | 87% and 98.6% | 97% | 88.7% | 95.2% | 37.8% | 81.3% | 91.9% | 88.1% |
| O=C(NCCO)c1cccc(-c2cc(Nc3ccc(OC(F)(F)F)cc3)ncn2)c1 | 12.1% and 23% | 20.1% | 69.5% | 76.6% | 93.2% | 91.3% | 65% | 72.3% |
| O=C1C[C@@H](c2ccc(O)cc2)Oc2cc(O)cc(O)c21 [Naringenin] | 99.2% and 105% | 103% | 106% | 107% | 111% | 112% | 96.5% | 96.7% |
| N#Cc1ccc2[nH]c(O)c(-c3ccc(CN4CCOCC4)cn3)c2c1 | 73.5% and 54.9% | 78.4% | 81.4% | 97.9% | 71.2% | 93.3% | 98.7% | 123% |
| O=c1c2cc(O[C@@H]3O[C@H](CO)[C@@H](O)[C@H](O)[C@H]3O)c(O)cc2oc2cc(O)c([C@@H]3O[C@H](CO)[C@@H](O)[C@H](O)[C@H]3O)c(O)c12 [Neomangiferin] | 95.1% and 100% | 97% | 93.8% | 91.2% | 99.4% | 100% | 101% | 97.7% |
| CC(=O)Nc1ccc(OC(=O)c2ccccc2OC(C)=O)cc1 [Benorylate] | 102% | 98.9% | 104% | 100% | 104% | 101% | 107% | 108% |
| OC[C@@H](O)[C@@H](O)[C@H](O)[C@H](O)CO [D-Mannitol (Osmitrol)] | 98% and 97.7% | 106% | 107% | 116% | 107% | 109% | 97% | 100% |
| CC(=NNC(=S)N1CCC1)c1ccccn1 | 20.3% and 23% | 23.7% | 7.26% | 11.4% | 1.22% | 0.64% | 11% | 9.98% |
| CC(C)(Sc1ccncc1-c1ccc(C#N)c2ccccc12)C(=O)O [Verinurad (RDEA3170)] | 102% and 101% | 102% | 105% | 104% | 95.8% | 102% | 109% | 105% |
| CO[C@H]1C[C@H](O[C@@H]2/C(C)=C/C[C@@H]3C[C@@H](C[C@]4(CC[C@H](C)[C@@H](C5CCCCC5)O4)O3)OC(=O)[C@@H]3C=C(C)/C(=N/O)[C@H]4OC/C(=C\C=C\[C@@H]2C)[C@]43O)O[C@@H](C)[C@@H]1O [Selamectin] | 16.6% and 37.1% | 27.3% | 3.71% | 4.17% | 38.4% | 17% | 10.6% | 24.5% |
| COCCOC(=O)C1=C(C)NC(C)=C(C(=O)OC(C)C)C1c1cccc([N+](=O)[O-])c1 (configuration not stated) [Nimodipine (Nimotop)] | 88.8% and 92.4% | 99.3% | 85.2% | 92.7% | 87.6% | 99.4% | 83.7% | 88.4% |
| O=c1[nH]c(=O)n([C@H]2C[C@H](O)[C@@H](CO)O2)cc1Br [Bromodeoxyuridine (BrdU)] | 90.5% and 102% | 96.1% | 91.2% | 88% | 80.8% | 79.1% | 90.5% | 99.9% |
| CNCCc1ccccn1 [Betahistine 2HCl] | 97.2% and 99.7% | 95.5% | 88.7% | 102% | 90.6% | 99.8% | 89.3% | 101% |
| CC1=CCC2CC1C2(C)C (configuration not stated) | 99.8% and 101% | 99.4% | 95.5% | 94.5% | 98.5% | 99.8% | 97% | 102% |
| CCCCOc1ccc(CC(=O)NO)cc1 [Bufexamac] | 95% and 94.9% | 98.8% | 91.6% | 88.7% | 85.7% | 93.1% | 98.1% | 91.8% |
| c1cc2c(c3c1C[C@H]1c4cc5c(cc4CCN1C3)OCO5)OCO2 [Stylopine hydrochloride] | 90.4% and 91.9% | 91.4% | 97.7% | 96.3% | 88% | 94% | 92.8% | 97.5% |
| C[C@@H](N)c1ccc(C(=O)Nc2ccnc3[nH]ccc23)cc1 | 90.4% and 107% | 105% | 65.8% | 78% | 31.2% | 41.1% | 19.1% | 32.1% |
